Screening data: PubChem, Sanford-Burnham Center for Chemical Genomics
In the library only some 28% were active in any assay of this set; here they are far more common.
CYP2C19 act: human CYP2C19 activators, primary screen, biochemical, luminescence; Cytochrome P450 2C19 (Homo sapiens), P33261; recombinant CYP2C19, luciferin-H EGE luminescence; active compounds read high; 0 = fully inhibited enzyme, 1 = untreated enzyme; activation factor at 5 µM; 96,000 tested, under 10 active; AID 1025, 2008;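 active = activation factor of at least 2 at 5 µM in the primary screen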
CYP2C9 inhib: blockers of cytochrome P450 2C9 activity – biochemical, luminescence, ADME assay, primary screen; CYP2C9 Supersomes, luciferin-H conversion; inhibition, % at 5 µM; 96,000 tested, 20% active; P11712;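 active = blocking of liver enzyme CYP2C9 beyond about 50% at 5 µM, limit read from the data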
Target sequence (P11712 whole entry, looked up): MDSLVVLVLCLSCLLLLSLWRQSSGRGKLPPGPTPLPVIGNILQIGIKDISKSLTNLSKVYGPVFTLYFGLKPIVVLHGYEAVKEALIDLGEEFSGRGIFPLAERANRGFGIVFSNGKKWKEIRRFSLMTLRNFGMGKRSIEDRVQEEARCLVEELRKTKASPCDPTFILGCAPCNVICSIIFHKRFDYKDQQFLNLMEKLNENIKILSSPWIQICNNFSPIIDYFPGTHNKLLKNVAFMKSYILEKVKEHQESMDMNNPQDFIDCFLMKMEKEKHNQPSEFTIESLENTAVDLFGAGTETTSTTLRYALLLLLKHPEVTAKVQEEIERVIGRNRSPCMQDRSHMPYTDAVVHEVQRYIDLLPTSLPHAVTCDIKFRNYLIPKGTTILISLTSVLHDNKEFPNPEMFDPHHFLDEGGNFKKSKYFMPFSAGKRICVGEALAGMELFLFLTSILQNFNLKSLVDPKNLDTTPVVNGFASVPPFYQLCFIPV
CYP2C19 inhib: blockers of cytochrome P450 2C19 activity – biochemical, luminescence, ADME assay, primary screen; P33261; CYP2C19 Supersomes, luciferin-H EGE luminescence, 30 min; inhibition, % at 5 µM; 96,000 tested, 21% active; AID 778, 2007;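 active = CYP2C19 inhibition above a set limit at 5 µM in the primary screen, cut at about 50% in these data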
Mac1 fbg inh: inhibitors of CD11b/CD18 adhesion to fibrinogen, primary screen, K562 cells, luminescence | Integrin beta-2 (Homo sapiens) + Integrin alpha-M (Homo sapiens), P05107+P11215 | ATPlite luminescence; Mn2+ added to activate the integrin | inhibition, % at 10 µM | 93,000 tested, 0.54% active | AID 1497, 2009;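 active = primary inhibition of 50% or more at 10 µM, then 40% or more on retest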
CD11b adhes enh: enhancers of CD11b/CD18 adhesion to fibrinogen, primary screen, K562 cells, luminescence. Integrin beta-2 (Homo sapiens) + Integrin alpha-M (Homo sapiens), P05107+P11215. activation, % at 10 µM. 93,000 tested, 0.07% active. ATPlite luminescence;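 active = 10 µM primary screen giving 50% or more activity, confirmed by 40% or more on retest at that dose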
CYP2C9 act: human CYP2C9 activators, primary screen, biochemical, luminescence; Cytochrome P450 2C9 (Homo sapiens), P11712; 96,000 tested, 1.4% active; recombinant CYP2C9, luciferin-H conversion; active compounds read high; factor 1 = untreated enzyme, 0 = blocked; activation factor at 5 µM;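 active = activation factor of 2 or more for CYP2C9 at a 5 µM dose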
Each line names hits and unclear results; the compound was inactive in the other large screens.

COc1ccc(CNn2c(-c3cccc(C)c3)nc3ccccc3c2=O)cc1OC	CYP2C19 inhib 81
O=C(c1ccc(Cn2c(=O)[nH]c3ccccc3c2=O)cc1)N1CCN(c2ccc(Cl)cc2)CC1	none
CCn1c(SCc2nc3ccccc3[nH]2)nnc1-c1cccnc1	CYP2C19 inhib 77.7
COc1ccc(CNC(=O)C2CC(c3cccc([N+](=O)[O-])c3)=NO2)cc1 (stereo unspecified)	none (no result: Mac1 fbg inh, CD11b adhes enh)
CCN(CC(=O)NC)S(=O)(=O)c1ccc(C)cc1	none
Cc1ccc(NC(=O)C2(NC(=O)c3cccc(N4C(=O)CSC4c4ccccc4)c3)CCCCC2)cc1 (stereo unspecified)	CYP2C9 inhib 83.8
O=C(CN(Cc1ccco1)C(=O)CNS(=O)(=O)c1ccccc1)NCc1ccccc1	CYP2C19 inhib 61
COc1cccc(CN(CC(=O)NC2CCCC2)C(=O)CCC(=O)Nc2cc(C)on2)c1	CYP2C9 inhib 78, CYP2C19 inhib 51
CCCc1cc(=O)n2[nH]c(CCc3ccccc3)nc2n1	CYP2C9 inhib 52.2
CCCCC(=O)Oc1ccccc1C1SCc2cc(C)c(C)cc2CS1	none
Cc1ccc(S(=O)(=O)N(CC(=O)N/N=C/c2ccco2)Cc2ccccc2)cc1	none
CCOc1ccc(C(=O)Nc2ccc3c(c2)OCCO3)cc1OC	CYP2C19 inhib 69.2
CCCSc1nnc(-c2c[nH]c3ccccc23)n1C	CYP2C19 inhib 76
COc1ccc(Cl)cc1NC(=O)CN(C1CCCCC1)S(C)(=O)=O	CYP2C9 inhib 90, CYP2C19 inhib 99
Cn1cnnc1Sc1nc2ccccc2nc1NS(=O)(=O)c1ccccc1	CYP2C9 inhib 96.6
CS(=O)(=O)c1ccc2nc(NC(=O)CN3CCN(Cc4ccccc4)CC3)sc2c1	CYP2C19 inhib 65
O=C(COc1ccc2ccccc2c1)Nc1ccc(Cc2ccncc2)cc1	CYP2C9 inhib 94.8, CYP2C19 inhib 89.8 (no result: Mac1 fbg inh, CD11b adhes enh)
Cc1noc(C)c1S(=O)(=O)N1CCC(Cc2ccccc2)CC1	CYP2C9 inhib 58.9
CCCn1nnc(NC(=O)c2cccc(OCC(C)C)c2)n1	none
CCCOc1ccc(C(=O)CCC(=O)OCC(=O)N2CC(=O)Nc3ccccc32)cc1	none
CN(C)S(=O)(=O)c1ccc(N2CCCC2)c(C(=O)NCc2ccc(Cl)cc2)c1	none
COc1cc(C2C(C#N)=C(N)Oc3cc(N(C)C)ccc32)cc2c1OCO2 (stereo unspecified)	CYP2C9 inhib 55, CYP2C19 inhib 51
O=C(CN1CCN(Cc2ccc(F)cc2)C1=O)NCc1cccs1	none
C=C(C)c1cccc(C(C)(C)NC(=O)Nn2cnnc2)c1	CYP2C9 inhib 50.5, CYP2C19 inhib 73.4
O=c1[nH]c2ccsc2c(=O)n1-c1ccc(F)c(Cl)c1	none
CC1(C)CC(=O)C(C=Nc2ccc3cn[nH]c3c2)=C(O)C1	CYP2C19 inhib 54
Fc1cccc(Cl)c1Cn1nnc2c(N3CCC4(CC3)OCCO4)ncnc21	none
Cc1nn(C)c(=O)n1-c1ccc(Oc2ccccc2)cc1	CYP2C9 inhib 91.4
CCCCN(Cc1ccccc1)S(=O)(=O)c1cc(Br)cc2c1N(C(C)=O)C(C)C2 (stereo unspecified)	CYP2C9 inhib 95.0
COc1c(C)cccc1C(=O)Nc1ccc(CN2CCCCC2)cc1	none
O=C(Cn1cc(C(=O)C2CC2)c2ccccc21)NC1CCCC1	none (no result: Mac1 fbg inh, CD11b adhes enh)
CCN(CC)CCCN(Cc1cc2cc(OC)c(OC)cc2[nH]c1=O)C(=O)Nc1ccccc1	none
O=C(Nc1cccnc1)c1ccc(S(=O)(=O)N2CCCCCC2)cc1	CYP2C9 inhib 73, CYP2C19 inhib 62
Cc1cc2c(c(=O)n1C)C(Cc1ccccc1)C(C#N)=C(N)O2 (stereo unspecified)	CYP2C19 inhib 83
Cc1noc(C)c1C(=O)NCCCN1CCCC1=O	none
CCNc1nc(NCC)nc(OCCNS(=O)(=O)c2cc(C)ccc2C)n1	CYP2C19 inhib 89.3
COc1cc2c(cc1OC)C1=NC(=O)CN1C(SCc1ccc(C)cc1)=N2	none
Cc1nn(Cc2cccc(F)c2)c(C)c1NC(=O)c1c([N+](=O)[O-])c(C)nn1C	CYP2C9 inhib 62.3, CYP2C19 inhib 75.6
Cc1ccc(C(=O)CC(=O)COc2ccc(Cl)cc2)cc1	none (no result: CYP2C19 act, CYP2C9 inhib, CYP2C19 inhib, CYP2C9 act)
O=C(c1ccccc1)N1CCC(c2nc3c(nnn3Cc3ccccc3Cl)c(=O)[nH]2)CC1	CYP2C9 inhib 63
C=C(C)Cn1c(COc2ccccc2)nnc1SCC(=O)O	none
Cc1nn(C)c(Oc2ccccc2)c1CCNS(=O)(=O)c1ccccc1	CYP2C19 inhib 91.9
CC(C(=O)N1CCC(C(N)=O)CC1)N(c1ccc(Oc2ccccc2)cc1)S(C)(=O)=O (stereo unspecified)	none
C=CCNC(=O)c1ccc(Sc2ccccc2)c([N+](=O)[O-])c1	CYP2C9 inhib 69.5, CYP2C19 inhib 76.3
CCC1SC(CC)C(=O)N(CC(=O)Nc2ccc3c(c2)OCO3)C1=O (stereo unspecified)	none (no result: CYP2C19 act, CYP2C9 inhib, CYP2C19 inhib, CYP2C9 act)
O=C(Cn1c(=O)oc2cc(S(=O)(=O)N3CCCCCC3)ccc21)NC1CCCCC1	none
c1ccc(-c2noc(-c3ccco3)n2)nc1	CYP2C19 inhib 77.4
Fc1ccc(NC(=S)N/N=C/c2ccc(F)c(F)c2)c(F)c1	CYP2C19 inhib 54.1
CCn1c(SCC(=O)Nc2cc3oc4ccccc4c3cc2OC)nnc1-c1cccs1	CYP2C9 inhib 55.3
O=C(Cc1ccc(Cl)cc1)Nc1cccc(-c2nnc(-c3ccco3)o2)c1	CYP2C9 inhib 77.6, CYP2C19 inhib 80.4 (no result: Mac1 fbg inh, CD11b adhes enh)
CCC(C)(C)n1nnnc1C(c1cccnc1)N1CCN(c2cccc(C(F)(F)F)c2)CC1 (stereo unspecified)	CYP2C9 inhib 57.9, CYP2C19 inhib 80.5 (no result: Mac1 fbg inh, CD11b adhes enh)
CCOc1c(Cl)cc(CNC(C)(C)CC(C)(C)C)cc1OC	CYP2C19 inhib 91
Cc1ccc2c(c1)N(CC(=O)NC1CCCCC1C)C(=O)CO2 (stereo unspecified)	none
COC1CCCCC1NS(=O)(=O)c1ccccc1 (stereo unspecified)	CYP2C19 inhib 56
O=C(O)c1ccc2c(c1)N(Cc1ccccc1F)C(=O)c1ccccc1S2=O (stereo unspecified)	none
COc1ccccc1OCC(=O)N/N=C1/SCC(=O)N1Cc1ccccc1	none (no result: Mac1 fbg inh, CD11b adhes enh)
Nc1cccc(C(=O)Nc2ccc(N)cc2Cl)c1	none
CCCC(C(=O)NCc1ccc(OC)cc1)N(Cc1ccco1)C(=O)c1snc(C(N)=O)c1N (stereo unspecified)	CYP2C19 inhib 60
Nc1cc(=O)[nH]c(SCc2nc3ccccc3n2Cc2ccccc2)n1	CYP2C9 inhib 82.5
CC1(c2ccc3noc(-c4ccc(F)cc4)c3c2)OCCO1	CYP2C19 inhib 69.1
